# Compounds without any hit were thinned out: in the full panel of roughly 83,000, 20% have a hit.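 Results are percent growth after 48 hours of single-concentration exposure. 100 means growth as in untreated cells, lower positive values show inhibition; negative values down to -100 show cell death.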 A number with no mark means an inactive call. The source made the active and inactive calls. The calls were made as follows: active = growth percent below 10; inactive = the rest.
# Columns and labels:
# Test in all cases: NCI-60 one-dose screen, 48 h (100 = growth as untreated, 0 = no growth, -100 = all killed)
# Conditions in all cases: 10 µM
# DU-145 prostate = test system: DU-145 prostate
# MALME-3M melanoma = test system: MALME-3M melanoma
# MDA-MB-231 breast = test system: MDA-MB-231 breast
# RXF 393 renal = test system: RXF 393 renal
# SF-268 CNS = test system: SF-268 CNS
# SF-295 CNS = test system: SF-295 CNS
# SF-539 CNS = test system: SF-539 CNS
# UACC-257 melanoma = test system: UACC-257 melanoma
# M14 melanoma = test system: M14 melanoma
Structure (SMILES),growth (DU-145 prostate),growth (MALME-3M melanoma),growth (MDA-MB-231 breast),growth (RXF 393 renal),growth (SF-268 CNS),growth (SF-295 CNS),growth (SF-539 CNS),growth (UACC-257 melanoma),growth (M14 melanoma)
CN1CCN(c2ccc(Nc3nc(NCCCNC(=O)c4ccc(F)cc4)c4sccc4n3)cc2)CC1,75.5%,-72.3% (active),58.1%,10.8%,74.6%,79.9%,-90% (active),-26.7% (active),-7% (active)
COc1ccc(-c2nc(S(=O)(=O)c3ccc(C)cc3)c(S(=O)(=O)CC(=O)N(C)Cc3ccccc3)o2)cc1,35.5%,16.7%,2.89% (active),-54.4% (active),64.8%,78.5%,36.8%,67.9%,35.7%
O=C(CS(=O)(=O)c1oc(-c2ccc(Cl)cc2)nc1S(=O)(=O)c1ccccc1)N1CCCC1,-100% (active),-99.2% (active),-88.3% (active),-97.8% (active),74.5%,80.8%,-78.6% (active),-77.8% (active),-31.5% (active)
CC(C)C(=O)Nc1ccc(C(=O)NC(=S)Nc2ccc(C(=O)O)cc2)cc1,110%,97%,104%,111%,93.9%,95.3%,95.3%,128%,105%
CC(=C(c1ccc(OCCCN(C)C)cc1)c1ccc(OCCCN(C)C)cc1)c1ccccc1,-100% (active),-98.6% (active),-99.6% (active),-96.7% (active),-80.4% (active),-92.8% (active),-100% (active),-88% (active),-56.9% (active)
O=C(Nc1ccncc1)c1ccc(-n2c(=O)[nH]c3ccccc3c2=O)cc1,100%,96.3%,98.2%,88.9%,110%,95.6%,98.8%,109%,97.4%
Cc1cc2c(c(O)c1Br)-c1ncoc1C(=O)[C@]1(C)CC[C@H](C(C)C)[C@H]21,54%,31%,48.9%,60.6%,49.4%,22.9%,14.3%,15.1%,18.9%
CCN1CCN(c2ccc(NC(=O)Nc3ccc(-c4cc(C(=O)NC)c5ncccc5n4)cc3)cc2C(F)(F)F)CC1,-100% (active),-100% (active),-100% (active),-94.4% (active),-77.5% (active),-99% (active),-100% (active),-96.7% (active),-100% (active)
O=C(COc1ccc(NC(=O)Nc2ccc(Cl)cc2)cc1)N=Nc1c(O)[nH]c2ccc([N+](=O)[O-])cc12,60.3%,12.1%,-44.7% (active),73.1%,19.5%,87.3%,16.5%,74.9%,21.2%
O=C(Nc1ccc(OCC(=O)c2ccccc2)cc1)Nc1ccc(Cl)c(C(F)(F)F)c1,49.2%,10.4%,16.8%,-36.7% (active),18.9%,13.2%,12.1%,7.84% (active),17.5%
COc1cccc(C(N)=Nc2ccc(OCCCCCCn3cncn3)cc2)c1,33%,43.4%,13.6%,–,68.9%,–,-31.3% (active),56%,9.26% (active)
CN1CCN(c2ccc(Nc3nc(N4CCN(S(=O)(=O)c5ccc(F)cc5)CC4)c4sccc4n3)cc2)CC1,-84% (active),-97.9% (active),-94.6% (active),-89.1% (active),-72.3% (active),-88.5% (active),-100% (active),-86.1% (active),-56.9% (active)
CCC(C)S(=O)(=O)c1oc(-c2ccc(C)cc2)nc1S(=O)(=O)c1ccccc1 (stereo not given),-89.6% (active),-96.4% (active),-88.1% (active),-98% (active),-49.1% (active),46.9%,-100% (active),-89.5% (active),-42% (active)
COc1ccccc1NCc1ccc(CO)n1-c1ccc(C)cc1,111%,98.4%,91.2%,107%,94.7%,100%,94.7%,109%,101%
O=C(Cn1cc(CSc2nnc3oc4ccccc4n23)nn1)Nc1ccc(Br)cc1,92.3%,87.8%,35.5%,6.71% (active),37.8%,43.7%,29.9%,88.8%,98.8%
CCN(CC)CCOc1ccc(C(=C(C)c2ccccc2)c2ccc(OCCN(CC)CC)cc2)cc1,41.4%,-100% (active),-60.4% (active),-74.5% (active),11.6%,-63.6% (active),-98.1% (active),-83.4% (active),-53.5% (active)
CC(=O)Nc1nc(-c2ccc(N3CCN(C)CC3)c(NS(=O)(=O)c3ccc(C(F)(F)F)cc3)c2)cs1,23.3%,38.1%,24.2%,-47% (active),41.1%,46%,-86.4% (active),49.5%,-3.51% (active)
COc1ccc2[nH]c(O)c(N=NC(=O)COc3ccc(NC(=O)Nc4ccc(Cl)cc4)cc3)c2c1,18.5%,-14.4% (active),-69.9% (active),44.1%,-10.3% (active),14%,-39% (active),51.8%,-27.2% (active)
COc1cccc(-c2nn(-c3ccccc3)cc2-c2ccnc(NCCCNC(=O)Nc3ccc(F)cc3)c2)c1,54.1%,-24.7% (active),-1.32% (active),0.912% (active),26.1%,-40.5% (active),-29.9% (active),-11.9% (active),-21% (active)
CCN1CCN(c2ccc(NC(=O)Nc3ccc(-c4cc(C(=O)NC(C)C)c5ncccc5n4)cc3)cc2C(F)(F)F)CC1,-54.9% (active),-97.5% (active),-91.9% (active),-96% (active),-16.3% (active),-92.4% (active),-98.9% (active),-95.6% (active),-88.4% (active)
CCCCCc1ccc(S(=O)(=O)Nc2cc(-c3csc(N(C)C(C)=O)n3)ccc2N2CCN(C)CC2)cc1,70.5%,-57.1% (active),-2.21% (active),-73.8% (active),73.2%,-10.1% (active),-58.7% (active),-21.8% (active),28.3%

Structure (SMILES),growth (DU-145 prostate),growth (MALME-3M melanoma),growth (MDA-MB-231 breast),growth (RXF 393 renal),growth (SF-268 CNS),growth (SF-295 CNS),growth (SF-539 CNS),growth (UACC-257 melanoma),growth (M14 melanoma)
CC(=O)Nc1nc(-c2ccc(N3CCN(C)CC3)c(NS(=O)(=O)c3cccc4c(N(C)C)cccc34)c2)cs1,76.2%,-35.6% (active),65%,19.6%,78.5%,-58.7% (active),16%,-6.28% (active),-57.5% (active)
Cc1ccc(-c2nc3ccc(C(=O)N=Nc4c(O)[nH]c5ccc([N+](=O)[O-])cc45)cc3[nH]2)cc1,47.8%,57.5%,66.9%,83.5%,60.1%,93.5%,52.7%,84.8%,73.8%
CC(C)NC(=O)c1cc(-c2ccc(NC(=O)Nc3ccc(N4CCN(C)CC4)c(C(F)(F)F)c3)cc2)nc2cccnc12,-88.7% (active),-96.3% (active),-91.6% (active),-89.8% (active),-42.9% (active),-96.5% (active),-100% (active),-88.6% (active),-86.6% (active)
CC[C@@]1(O)C(=O)OCc2c1cc1n(c2=O)Cc2c-1nc1cc(F)c(C)c3c1c2[C@@H](N)CC3,6.82% (active),-55.8% (active),10.8%,-77.2% (active),6.53% (active),-0.789% (active),-74.9% (active),-59.6% (active),-20.8% (active)
CC(=C(c1ccc(OCCN2CCCCCC2)cc1)c1ccc(OCCN2CCCCCC2)cc1)c1ccc(Cl)cc1,-96.1% (active),-98.9% (active),-98.8% (active),-99.4% (active),-84.9% (active),-80.6% (active),-100% (active),-96.3% (active),-57.9% (active)
C#Cc1ccc(S(=O)(=O)Nc2cccc(-c3csc(NC(C)=O)n3)c2)cc1,82.6%,78.7%,84.5%,88.4%,87.3%,66.1%,90.3%,80%,92.4%
CCCS(=O)(=O)c1oc(-c2ccc(F)cc2)nc1S(=O)(=O)c1ccc(F)cc1,-85.8% (active),-98.8% (active),-91.9% (active),-97.5% (active),52.2%,78.2%,-94.2% (active),-30.9% (active),-37.5% (active)
O=C(CS(=O)(=O)c1oc(-c2ccc(Cl)cc2)nc1S(=O)(=O)c1ccc(Cl)cc1)N1CCOCC1,32.3%,-71.3% (active),-1.43% (active),-76.1% (active),84.6%,85%,21.5%,73.9%,24.4%
CN1CCN(c2ccc(Nc3nc(NCCCNC(=O)c4ccc(Cl)cc4)c4sccc4n3)cc2)CC1,84.2%,72.6%,61.1%,37.6%,77%,98%,18.7%,71.9%,68.6%
c1ccc(C(=C(c2ccc(OCCN3CCCCC3)cc2)c2ccc(OCCN3CCCCC3)cc2)C2CCCC2)cc1,-45.2% (active),-95.2% (active),-94.4% (active),29.1%,-61% (active),-63.8% (active),-96.4% (active),-34.2% (active),-44.4% (active)
N[C@@H](CSSC[C@H](N)C(=O)Nc1ccc(OCC2CCCC2)cc1)C(=O)Nc1ccc(OCC2CCCC2)cc1,-88.4% (active),-63.7% (active),-97.4% (active),-94.1% (active),-73.1% (active),-90.4% (active),-99.7% (active),-96.1% (active),-74.5% (active)
CC1(C)CC[C@]2(C(=O)NCCCNCCCCNCCCN)CC[C@]3(C)C(=CC[C@@H]4[C@@]5(C)Cc6c([nH]c7ccccc67)C(C)(C)[C@@H]5CC[C@]43C)[C@H]2C1,96.3%,85.3%,-7.91% (active),78.1%,113%,98.5%,90.7%,95.9%,59.7%
C=C(C)[C@@H]1CC[C@]2(C)[C@H](CC=C3[C@@H]4CC(C)(C)CC[C@]4(C(=O)N4CCOCC4)CC[C@]32C)[C@@]1(C)CCCN,-93.1% (active),-93.8% (active),-91.4% (active),-90.9% (active),-76% (active),-87.4% (active),-98.6% (active),-92.4% (active),-80% (active)
CC(=C(c1ccc(OCCN2CCCCC2)cc1)c1ccc(OCCN2CCCCC2)cc1)c1ccccc1,62.5%,-99.9% (active),4.97% (active),-66.2% (active),34.5%,-57.2% (active),-93.3% (active),-78.9% (active),-47.2% (active)
CC1(C)CC[C@]2(C(=O)Nc3ccccc3)CC[C@]3(C)C(=CC[C@@H]4[C@@]5(C)CC[C@H](N)C(C)(C)[C@@H]5CC[C@]43C)[C@H]2C1,26.6%,83.7%,71.7%,59.8%,119%,52.7%,87.8%,103%,82.4%
CCCCCc1ccc(S(=O)(=O)N(C(C)=O)c2cc(-c3csc(N(C)C(C)=O)n3)ccc2N2CCN(C)CC2)cc1,46.4%,-93.3% (active),-5.42% (active),-69.7% (active),65.9%,-88.2% (active),-95.7% (active),-34.1% (active),-78.1% (active)
C=C1CC[C@H](C(=C)C)[C@H]2C=C(C)C(=O)C3=C(C(=O)[C@@](C)(O)C3)[C@H]12,-45.4% (active),-79.1% (active),-70.1% (active),-82.7% (active),-50.1% (active),-86.4% (active),-98.4% (active),-97.3% (active),-30.3% (active)
NC(=Nc1ccc(OCCCCCCCCn2ccnn2)cc1)c1ccccc1,26.7%,45.1%,13.8%,–,72.4%,10.1%,–,50.8%,18.4%
Cc1ccc(NC(=O)NCn2c(=O)[nH]c3ccccc3c2=O)cc1,89%,79.3%,40.7%,30.3%,64.3%,95%,58.2%,94.5%,79.2%
C[C@H]1[C@H](C)CC[C@]2(COC(=O)CCC(=O)NCC#CCN3CCNCC3)CC[C@]3(C)C(=CC[C@@H]4[C@@]5(C)CCCNC(C)(C)[C@@H]5CC[C@]43C)[C@H]12,74.4%,-38.7% (active),43.4%,50.3%,77.1%,28.1%,41.9%,26.3%,-16.7% (active)

# Reference: PubChem BioAssay (NCI)
